# Results published in PubChem BioAssay (NCI).
# About 83,000 compounds went through this panel and 20% of them were active in at least one assay; those are over-represented in the sample as a whole.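 For each line, cells grew in 96-well plates with the test compound present at a single concentration for 48 hours.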 Activity calls are given as the source filed them.
# Test system: MCF7 breast
# Experiment: NCI-60 one-dose screen, 48 h (100 = growth as untreated, 0 = no growth, -100 = all killed)
# Conditions: 10 µM unless noted
# Protocol: Growth inhibition of the MCF7 human tumor cell line is measured as a screen for anti-cancer activity. Cells are grown in 96 well plates and exposed to the test compound for 48 hours. Compounds are tested at a single concentration, which is 10^-5 M for most compounds. The reported endpoint is percent growth (GI% or GIPRCNT), where numbers from 0 - 100% represent growth inhibition, and numbers from -100% - 0 represent cell death. For example, a value of 40 represents 60% growth inhibition. A value of 0 means no net growth occurred over the course of the experiment. A value of -40 indicates 40% of cells at the beginning of the experiment died by the end of the experiment. A value of -100 means all cells are dead at the end of the experiment.
# NCI-60 Human Tumor Cell Lines Screen was performed using the standard one-dose NCI protocol, which is described in more detail at https://dtp.cancer.gov/discovery_development/nci-60/default.htm.
# Compounds with GIPRCNT values below 10 were considered active. Activity score was based on GIPRCNT using the following formula: […]
# Score is 0 for GIPRCNT values of 100 or above, 50 for GIPRCNT values of 0, and 100 for GIPRCNT values of -100.
row,Structure (SMILES),growth
1,CN1CCN(c2c(F)cc(NC3=C(Cl)C(=O)c4ncccc4C3=O)cc2F)CC1,-58.3% (active)
2,COc1cc2c(cc1[N+](=O)[O-])-c1ccc([N+](=O)[O-])cc1/C2=N\O,58% (inactive)
3,COc1ccc(CC(C)=C(c2ccc(OCCN(C)C)cc2)c2ccc(OCCN(C)C)cc2)cc1,69.7% (inactive)
4,COc1cc(OC)c(/C=C/C(=O)c2ccc(Nc3ncnc4ccccc34)cc2)c(OC)c1,0.53% (active)
5,c1ccc2c(-c3c4ccsc4cc4[nH]c5ccccc5c34)c[nH]c2c1,15% (inactive)
6,O=C(Nc1nc2ccc(S(=O)(=O)Nc3ccc(C4(C(F)(F)F)CC4)cc3)cc2[nH]1)c1cnccn1,18.2% (inactive)
7,Cc1cc2nc(-c3ccccc3)c(-c3ccccc3)nc2cc1C,88.9% (inactive)
8,CCNNC(=O)[C@@H]1[C@H](c2cc(OC)c(OC)c(OC)c2)c2cc3c(cc2[C@H](O)[C@H]1CO)OCO3,10.2% (inactive)
9,CS(=O)(=O)c1ccc(-c2cc(-c3nnc(SCC(=O)Nc4ccc(C(=O)/C=C/c5ccc(Cl)cc5)cc4)n3-c3ccccc3)c3ccccc3n2)cc1,92.5% (inactive)
10,CC1=CC2(C)/C=C(C)/C=C\CC(O)/C=C3/C=CC(=C4C(=O)OC2(CC1C)C4=O)OC3 (stereo not given),-21.9% (active)
11,CCN(CC)CCOC(COc1cc(C)cc(C)c1)COc1cc(C)cc(C)c1,17.5% (inactive)
12,COc1cccc(/C=C2\COc3ccc(-c4ccccc4)cc3C2=O)c1,-3.38% (active)
13,NC(=O)CN1CCN(c2ccccc2Cl)CC1,102% (inactive)
14,COc1ccc(-c2nc3sccn3c2/C=C/C(=O)c2cc(OC)c(OC)c(OC)c2)cc1,17.2% (inactive)
15,CC1(C)[C@H](O)CC[C@]2(C)[C@@H]1CC[C@@]13C[C@@H](CC[C@H]12)[C@@](O)(CO)C3,99.3% (inactive)
16,C=C(C)[C@@H]1CC[C@]2(C(=O)NCC(=O)OC)CC[C@]3(C)[C@H](CC[C@@H]4[C@@]5(C)Cc6c([nH]c7ccccc67)C(C)(C)[C@@H]5CC[C@]43C)[C@@H]12,63.5% (inactive)
17,OC1(c2ccc(Cl)c(C(F)(F)F)c2)CCN(CCCC(c2ccc(F)cc2)c2ccc(F)cc2)CC1,-90.3% (active)
18,O=C(CCN1CCCC1)Nc1ccc2c(NCc3ccc(F)cc3)c3ccccc3nc2c1,-12.2% (active)
19,COc1ccc(Cn2nc(-c3ccccc3)c3c2CCc2cnoc2-3)cc1,72.6% (inactive)
20,COc1ccc(/C=N/C2=C(C#N)C(c3ccccc3[N+](=O)[O-])c3ccc4ccccc4c3O2)cc1 (stereo not given),56.4% (inactive)

row,Structure (SMILES),growth
1,Cn1c2c(Cl)c(Cl)ccc2c2cc(N)[nH]c(=O)c21,72.4% (inactive)
2,CC[C@H](C)[C@@H]1NC(=O)[C@H](Cc2ccc(O)cc2)N(C)C(=O)[C@H](Cc2ccccc2)NC(=O)CN(C)C(=O)[C@@H]2CCCN2C(=O)[C@@H](Cc2ccccc2)N(C)C(=O)[C@H](CC(C)C)NC1=O,-25% (active)
3,N#Cc1ccc(-c2ccc3c(c2)NC(=O)/C3=C\c2ccc[nH]2)cc1,15.3% (inactive)
4,O=S(=O)(NCCNc1nccc(-c2c(-c3ccc(F)c(O)c3)nc3occn23)n1)c1ccccc1,36.5% (inactive)
5,Cn1c(COC(=O)N2CCCCC2)nc2c(N3CCOCC3)nc(-c3ccccc3)nc21,-65.3% (active)
6,O=C(/C=C/c1ccc[nH]1)c1ccc(-n2ccc(C(F)(F)F)n2)cc1,72.2% (inactive)
7,Cc1n[nH]c(C)c1-c1c(C)n[nH]c1C,10.3% (inactive)
8,Fc1ccc(-n2cc(COc3ncnc4sc5c(c34)CCCC5)nn2)cc1Cl,95% (inactive)
9,CC(c1ccccc1)n1ccnc1CO (stereo not given),97.3% (inactive)
10,C=Cc1cc[n+](CCCCCCCCCCCC)cc1,106% (inactive)
11,Clc1nc(Nc2ccccc2)nc(Nc2ccccc2)n1,92.4% (inactive)
12,COc1ccc(C2CC(n3nnnc3-c3ccccc3)=NN2)cc1 (stereo not given),62% (inactive)
13,C#CCNC(=O)[C@H](Cc1ccccc1)NC(=O)[C@]12CC[C@@H](C(=C)C)[C@@H]1[C@H]1CC[C@@H]3[C@@]4(C)Cc5c([nH]c6ccccc56)C(C)(C)[C@@H]4CC[C@@]3(C)[C@]1(C)CC2,85.3% (inactive)
14,O=S(=O)(c1cccc(NC2=Nc3cccc4cccc2c34)c1)N1CCCC1,51.4% (inactive)
15,COc1cccc(CNCCN2C(=O)c3ccc4c5c(ccc(c35)C2=O)C(=O)N(CCNCc2cccc(OC)c2)C4=O)c1,9.83% (active)
16,CC(=O)OCCCCCNc1ccccc1,109% (inactive)
17,CN1CCN(c2cc(F)c(NC3=C(Cl)C(=O)c4ncccc4C3=O)c(F)c2)CC1,-58.2% (active)
18,Cc1ccc(C2CC(c3cccc(Nc4ccncc4)c3)=NN2c2ccccc2)cc1 (stereo not given),-92% (active)
19,COc1ccc(/C=C(/c2ccccc2)[N+](=O)[O-])cc1,-31.3% (active)
20,CCCN=C(N)c1ccc(NC(=O)c2ccc(C(=O)Nc3ccc(C(N)=NCCC)cc3)cc2)cc1,87.8% (inactive)
